PBM binding z-score data for 40 sequences are collected here from the supplement of paper PMC6555819.

This experiment has as its system VDR:RXRa (NR concentration 270 nM, RXRa partner concentration 90 nM). The experiment in a line: PBM binding z-score (relative to random genomic background probes); higher = stronger binding; sequences stand for … in GC…GCGATTGACAGCGTAGAATGAAGG
As to the method:
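Protein-binding microarray (Agilent 4x180K custom design, double-stranded 60-nt probes: 5' GC cap, 34-nt variable region, 24-nt constant primer region; full probe sequence given). Purified or IVT nuclear receptor:RXRα heterodimers (3:1 NR:RXRα, mostly 270:90 nM) or homodimers were incubated for 1 h in PBS with 2% milk and no ligand, then detected with Alexa488 antibodies. Fluorescence from o1-orientation probes (~5 replicates averaged) was converted to z-scores against 500 random hg19 background probes. Variable regions are seed direct-repeat (DR0–DR5) sites, all their single-nucleotide variants and half-site ablations.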
The sequence TCTAGTTGGTCACGGATGTCACACACGACGGGTA had a PBM binding z-score of 1.18.

GGAACGAGGGCAAAGTTGATAGCTTCTGTCGACG came in with a PBM binding z-score of 1.09.

On to GGAACGAGGGCATTCGAGTTTATAGCATGGCGAT, for which the PBM binding z-score came out at 5.31.

The sequence CCTACTGGGCCATCAGGTCATTGTTATCAACGTT displayed a PBM binding z-score of 1.52.

ATCTCTAGGTAACCGAGTTCAGTGAATGCCGAAC returned a PBM binding z-score of 5.27.

On to ACTCGGAGGACAAAGGCCAGAGCTACGCCAGTGA, for which the PBM binding z-score was -0.667.

GCTCGCAGGACAAGGTCAGAGCTTTGTCCGTAGA gave a PBM binding z-score of 0.842.

As for GCTAGTTGGTCAGTAAAACGTCACACACCGGTCG, the PBM binding z-score was -0.225.

For ATCTCTAGGTAAAGATAGTTCAATGAATGCAAAT, the PBM binding z-score was 1.61.

CGTCCAAGGCCAGCAGGTCAGTGAAAGCGACGTG displayed a PBM binding z-score of -0.178.

Consider GCTCGGAGGACCAGGTCAGAGCTTTGTCCGTAGA, for which the PBM binding z-score was -0.322.

CGAACTAGGTCATTGACAGGACAGAGAATAGTAA gave a PBM binding z-score of 2.18.

TCTTGTAGATCAGGCAGGTTAAGAAAGCCTGAGT yielded a PBM binding z-score of 0.268.

CCTTACGGGTCGCGAGGTTATAGCACGACGAGCG displayed a PBM binding z-score of 2.88.

CCGACTCGGGCAGAAAGGTTACCATACCATCCGG displayed a PBM binding z-score of 0.699.

Regarding ATATGTAGGTTAAGGGTGATTCAGGTTGGTTCGC, the PBM binding z-score is 1.68.

Consider TCATATACGTAATACAGGTGAAAGTCGGCATCTA, for which the PBM binding z-score is 1.29.

In turn, AGAACGAGGGCAATGCGTTGATAGCACGGGTGGC came in with a PBM binding z-score of 1.16.

Sequence ATCTCTAGGTAAAGATAGTCCAGTGAATGCAAAT returned a PBM binding z-score of -0.0135.

For the sequence CCTACTGGGCCAAGGTCATTGGTCAGTCAAAGCA, the PBM binding z-score was 3.39.

CCTAATGGGCCAAAGGTCATTGATTCCAATGCTC came in with a PBM binding z-score of 4.64.

In turn, CCAGATAGGTGAAAGGTAACTCAGTCTGGTACGC came in with a PBM binding z-score of 0.921.

With ATACCGAGGTGATCGTGAGGTCGTTGATACTAAC, the PBM binding z-score worked out at 3.69.

Sequence GGTATTAGTTGAAAGGGCAACCGAATGATTCTCG showed a PBM binding z-score of 1.16.

Turning to CGTCCAAGGTGAAGGTCAGTGAAAGAGACTCGAA, the PBM binding z-score came to 0.859.

Sequence CCTATTAGTTGACCATAAGGGTAACCGAAGCTCG displayed a PBM binding z-score of 0.776.

Regarding GGAGCGAGGGCATTCGAGTTGATAGCATGGCGAT, the PBM binding z-score amounted to 3.31.

With CCGACTGGGGCAAAGGTTCCCATACTCAGTACGA, the PBM binding z-score was -0.179.

GCTGCTAGCTCAACTGATGGTCAGCTAAAGCTCG had a PBM binding z-score of -0.797.

The sequence TCGAGCAGGTTAGTCGGGGCATTCAGCCAACATA registered a PBM binding z-score of 2.09.

TCGAGTAGGTTACCAATGGGGCATTTAGCTTTCT showed a PBM binding z-score of 0.185.

The sequence TCTTGTAGATCGACAGGAGGTTAAGAAAGATCGA gave a PBM binding z-score of 0.501.

Take GGAACGAGGGCGAGTTGATAGCAGAGTTTGATGG: the PBM binding z-score was -0.000397.

As for CCGACTGGGGCAAGGGTACCATAACGCACAGCCA, the PBM binding z-score is -0.346.

In turn, TCATATAGGTAAATGCTAGGTGAAAGCCCGATCT registered a PBM binding z-score of 0.543.

As for CTACCAAAGTGAACAAGGTCGTTGATTACTATTC, the PBM binding z-score came to 3.07.

With TCTTGTAGATCAAAGGTTAGGAAAGCCGAAGCCT, the PBM binding z-score came to 0.697.

GCCTACGGGTCAAAGGTTATAGCATGAATAGAAT: the PBM binding z-score amounted to 5.46.

The sequence TCGAGTAGGTTAGTCCGGGCATTCAGCCAACATA registered a PBM binding z-score of 0.223.

Consider ATCGAAAGGTCGACAAGGTGAGTATACACCGTTT, for which the PBM binding z-score stood at 4.61.
